TTR transcr act – activators of transthyretin transcription; 92,000 compounds, 1.3% hits; AID 1117267; SH-SY5Y TTR promoter Gaussia luciferase, luminescence; 100% = recombinant luciferase protein wells; activation, % at 16.7 µM;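 active means activation above the mean of all tested compounds plus 3 SD, cut at about 9.5% in these data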;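 further: cells exposed to compounds for one day before reading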
TTR inh HuH7 – counter-screen for TTR activators: TTR transcription inhibitors in HuH7 cells; AID 1117279; shares compounds with TTR transcr act; inhibition, % at 16.7 µM; HuH7 TTR promoter-Gaussia luciferase reporter, luminescence; 1,100 compounds, 4% hits;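 active means average inhibition above the solvent-only control wells' mean plus 3 SD, cut at about 15% in these data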;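 further: inhibitors lower well luminescence so higher value means more inhibition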
TTR up confirm – human TTR transcription activation, confirmation; SHSY5Y TTR promoter Gaussia luciferase, luminescence; 100% = purified Lucia enzyme wells, no cells; activation, % at 16.7 µM; shares compounds with TTR transcr act; 1,100 tested, under 10 active;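 active means mean activation above a set limit taken from the earlier primary screen, cut at about 11% in these data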
Hits are given with their value; i = inactive; ! = a repeat was not active. This is one part of a sample in which hits are shown more often than they occur.

SMILES | TTR transcr act | others
Fc1cccc(CNC2CCC23CCC(c2ccccc2)CC3)c1 (stereo not drawn) | i
N#Cc1ccc(NC(=O)NN2CCCCCC2)cc1 | i
CCOC(=O)C1=C[C@@H](C(C)(C)C)N(S(=O)(=O)c2ccc([N+](=O)[O-])cc2)[C@H]1c1ccccc1 | i
CC(=O)N1C(C)(C)CC(=NOC(=O)c2ccccc2)CC1(C)C | i
O=C(CSc1cccc[n+]1[O-])c1cc(Cl)ccc1Cl | 9.9 | TTR inh HuH7=i;TTR up confirm=i
O=C(Nc1ccc(F)cc1)OCc1cn(Cc2cccc(F)c2F)nn1 | i
COC(=O)[C@]1(C)CN(C(=O)OC(C)(C)C)C2=C1C(=O)C[C@@](C)(C(=O)OC(C)(C)C)C2 | i
O=C(CN1C(=O)CSc2ccc(S(=O)(=O)N3CCOCC3)cc21)NCc1c(F)cccc1Cl | i
O=C(NC1CCCCN(Cc2ccc(Cl)cc2)C1=O)c1ccc(COc2ccccc2)cc1 (stereo not drawn) | i
COC(=O)[C@]12CCCCC=C1N(Cc1ccc(OC)cc1)C(=O)[C@@H]2CC(=O)NCC1CCCCC1 | i
Cc1ccccc1CN[C@@H]1CC[C@@]23CCCN2C(=O)CCC[C@H]3C1 | i
COC(=O)[C@]12C[C@H](CC(=O)N3CCCC3)C(=O)N(Cc3ccc(Cl)cc3Cl)C1=C[C@H](C1CCCC1)O[C@@H]2C | i
COc1cc(C(=O)N2CCN(C(=O)c3ccco3)CC2)cc(OC)c1OC | i
O=C(Cc1cc(=O)[nH][nH]1)N/N=C/c1cccc(Cl)c1Cl | 22.8! | TTR inh HuH7=i;TTR up confirm=i
CCCCN1CC[C@@H](C)Oc2cc(Br)ccc2S1(=O)=O | i
COc1ccc(C(=O)Nc2cccc([N+](=O)[O-])c2)cc1Br | 15 | TTR inh HuH7=i;TTR up confirm=i
Cc1cc(SCC(=O)c2cc3ccccc3o2)nc2ccccc12 | i
COc1ccc(S(=O)(=O)N2Cc3ccccc3CC2C(=O)Nc2ccc(O)cc2)cc1OC (stereo not drawn) | i
CCC[C@H]1[C@@H](OC(=O)NCc2ccc(OC)cc2)CC[C@@]23CCCN2C(=O)CCC[C@@H]13 | i
CCNC(=O)CCc1nc(-c2ccc(C(C)C)cc2)no1 | i
O=C1NC(=O)N(C2CCCCC2)CC1Br (stereo not drawn) | 25.0 | TTR inh HuH7=i;TTR up confirm=i
Cc1ccnc(NS(=O)(=O)c2ccc(NC(=O)C3CC3)cc2)n1 | i
Cc1cc(C)cc([C@H]2C[C@]34CN(Cc5ccccc5)S(=O)(=O)[C@H]3C[C@H]2O4)c1 | i
Cc1ccccc1Sc1ncnc2onc(C)c12 | i
CC(C)C[C@H]1CNC(=S)N1C[C@H]1CCCN1C[C@H](CC(C)C)N1C[C@H](Cc2ccc(O)cc2)N(CCc2ccccc2)C1=S | i
SMILES | TTR transcr act | others
COC(=O)c1cc(-c2cccc3c2sc2ccccc23)c(=O)n2c1CCC2 | i
S=C(Nc1ccc(Br)cc1)OCCN1CCCC12CCC(c1ccccc1)CC2 (stereo not drawn) | i
CCCCCCCNC(=O)C1(CC2CC(c3cccc(Br)c3)=NO2)CCN(C(=O)c2ccccc2)CC1 (stereo not drawn) | 17 | TTR inh HuH7=i;TTR up confirm=i
COc1n[nH]c(C(=O)Nc2cc(F)ccc2C)c1[N+](=O)[O-] | 10 | TTR inh HuH7=i;TTR up confirm=i
CC(C)(C)OC(=O)C1[C@H](O)C=CC[C@H]1S(=O)c1ccccc1 (stereo partly drawn) | i
CCc1cccc(C)c1NC(=O)CN1C(=O)NC(CCc2ccccc2)C1=O (stereo not drawn) | 15 | TTR inh HuH7=i;TTR up confirm=i
CC1(C(=O)Nc2ccc3ccccc3c2)CCC(=O)N1C1CCN(Cc2ccccc2)CC1 (stereo not drawn) | i
CCC(c1nc2ccccc2[nH]1)N(C(=O)Cc1cc(OC)cc(OC)c1)c1ccc(N2CCOCC2)cc1 (stereo not drawn) | i
Cc1cc(C)c(C#N)c(SCc2ccc([N+](=O)[O-])cc2)n1 | i
O=C(Cn1c(=O)c2cccn2c2cccnc21)NCCCN1CCN(c2ccc(Cl)cc2)CC1 | i
CC1CN(Cc2ccccc2)c2nc3c(c(=O)n(CC(N)=O)c(=O)n3C)n2C1 (stereo not drawn) | 13 | TTR inh HuH7=19;TTR up confirm=i
C[C@H]1[C@H](c2ccccc2)OC(O)([C@H](Cc2ccccc2)NC(=O)OC(C)(C)C)CN1C (stereo partly drawn) | i
COc1cccc(NC(=O)Cn2nnc(C(=O)NCc3cccs3)c2N)c1 | i
CCOC(=O)[C@@]12CCC3=C1N(CCC3)C(=O)[C@H](CC(=O)NCc1cccs1)C2 | i
CCC[C@H]1[C@@H](NC(=O)c2ccc(N(C)C)cc2)CC[C@@]23CCCN2C(=O)CCC[C@@H]13 | i
COC(=O)C1=C(C)NC(=O)C1(NC(=O)c1ccncc1)C(F)(F)F (stereo not drawn) | i
O=C(CCSCCC(=O)NCC1CCCO1)NCC1CCCO1 (stereo not drawn) | i
COC(=O)[C@]1(C)CN(C(=O)OC(C)(C)C)C2=C1C(=O)C[C@](C)(C(=O)OC(C)(C)C)C2 | i
O=C(Nc1ccc(Cl)cc1)NN1CCCCCC1 | 16.8 | TTR inh HuH7=i;TTR up confirm=i
CCOC(=O)C1(Cc2ccc(OC)cc2)CCN(C(=O)C2CCCO2)CC1 (stereo not drawn) | i
O=C(O)CC/C(=N/NC(=O)c1cccs1)c1ccccc1 | i
COP(=O)(OC)C(NC(=O)OCc1ccccc1)C(C)C (stereo not drawn) | i
COc1cccc2cc3c(nc12)C[C@@H]1CCCC(=O)N2CCC[C@@]12C3 | i
COc1cccc(-c2cc3nc(-c4ccco4)cc(N4CCN(C(C)=O)CC4)n3n2)c1 | i
CCOc1ccc(Oc2nc(NCC(C)C)nc(OC)n2)nn1 | i
SMILES | TTR transcr act | others
CC1CN(c2ccc(Oc3ccccc3)cc2)c2nc3c(c(=O)n(CC(N)=O)c(=O)n3C)n2C1 (stereo not drawn) | i
Cc1cccc(C)c1OCc1cccc(C2Nc3ccccc3C(=O)N2Cc2ccco2)c1 (stereo not drawn) | i
CC(C)N1CCc2c(-c3nc4ccccc4s3)csc2C1 | i
COc1ccc(CN(C(=O)/C=C/c2ccco2)C2CCS(=O)(=O)C2)cc1OC (stereo not drawn) | i
CC(C)(Cc1nc2ccccc2[nH]1)C(=O)O | i
FC(F)(F)c1ccccc1NC(=S)OCCN1CCCC12CCC(c1ccccc1)CC2 (stereo not drawn) | i
O=C1C(NC(=O)N2c3ccccc3C=Cc3ccccc32)CCCCN1Cc1ccc(Cl)cc1 (stereo not drawn) | i
Cc1c(N(C)C(=O)c2ccc3c(c2)OCO3)c(=O)n(-c2ccccc2)n1C | i
Cc1ccc(S(=O)(=O)n2ccc(-c3cccc(OCc4c(F)cccc4Cl)c3)n2)cc1 | i
CCOc1ccc(OCC)c(NC(=O)C2CCCN(C(=O)c3ccc(Cl)cc3)C2)c1 (stereo not drawn) | 11.0 | TTR inh HuH7=i;TTR up confirm=i
CS(=O)(=O)N1C[C@]2(c3ccccc3)CC1Cc1ccccc12 | i
O=C(CSc1nc2ncc(Cl)cc2[nH]1)NCC(=O)Nc1ccc(F)c(F)c1F | 10.6 | TTR inh HuH7=i;TTR up confirm=i
CC(C)c1cccc(O)c(=O)c1 | 10 | TTR inh HuH7=i;TTR up confirm=i
CCOC(=O)Cc1csc(SCC(=O)Nc2cc(Cl)ccc2Oc2ccccc2)n1 | 9.7 | TTR inh HuH7=i;TTR up confirm=i
COc1cccc(NC(=O)CSc2ccc(-c3sc(C)nc3C)nn2)c1 | i
